Screen size: about 24,000 compounds; about 130 (0.54%) were called active. For the sample, actives were picked, then their nearest neighbours and some compounds at random. Unmarked numbers belong to inactive results.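 How the source made its calls: active means side scatter shift above 30%; inactive means the rest.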
Assay: activators of LNCaP prostate cell differentiation, primary screen, flow cytometry side scatter (AID 795);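 further: androgen-responsive LNCaP prostate cancer cells in charcoal-stripped serum medium; percent of cells past a gate set so DMSO wells show 10% shift; higher shift means more granular cells and more differentiation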
Details: 4 d, at 10 µM, stronger effect = higher value

Row | SMILES | side scatter shift
1 | O=C(NC1CCCCC1)C1CCCN(S(=O)(=O)c2cccs2)C1 (stereo not given) | 4%
2 | Cc1ccc(-n2nc3cc(Cl)c(NC(=O)c4ccco4)cc3n2)cc1 | 36% (active)
3 | CCCC1CC(C)(C(=O)Cn2[nH]c(=O)ccc2=O)OC1=O (stereo not given) | 1%
4 | C/C(=C(\C#N)C(=O)NCCCN1CCOCC1)N(C)C | 13%
5 | Cc1ccnc(N2C(=O)c3ccccc3C2Nc2ccc3c(c2)OCCO3)c1 (stereo not given) | 7%
6 | CC1(C)C(=O)Nc2ccccc2N1C(=O)COC(=O)Cn1cnc2ccccc2c1=O | 7%
7 | Cc1nn(Cc2ccc(Cl)c(Cl)c2)c(C)c1NC(=O)c1cc(C2CC2)on1 | 13%
8 | CCCN1Cc2cccc(C(=O)NCc3ccccc3)c2C1=O | 9%
9 | COc1cccc(C(=O)Nc2c3c(nn2-c2cccc(C)c2C)CS(=O)(=O)C3)c1OC | 8%
10 | COc1ccc(-c2nc(CS(=O)CC(=O)N3CCc4ccccc4C3)c(C)o2)cc1 (stereo not given) | 11%
11 | Cc1ccc(-c2nnc(SC(C)C#N)n2N)cc1 (stereo not given) | 11%
12 | COc1ccc(C2C3=C(OC(C)=O)c4ccccc4C3=Nc3c2c(=O)n(C)c(=O)n3C)cc1 (stereo not given) | 13%
13 | Clc1ccc(Cn2ncc3c(NCc4cccnc4)ncnc32)cc1 | 11%
14 | CCN(Cc1ccccc1)C(=O)CSc1nc(C)cc2c1C(=O)OC2 | 4%
15 | CC1CCc2c(sc3c2C2=NS(=O)(=O)CCN2C=N3)C1 (stereo not given) | 12%
16 | COc1ccccc1CNC(=O)CCCNS(=O)(=O)c1cccc2nsnc12 | 4%
17 | O=C(CSc1nc2[nH]ncc2c(=O)n1-c1ccccc1)N1CCCc2ccccc21 | 5%
18 | S=C1SCN(CCN2CCOCC2)CN1Cc1ccccc1 | 18%
19 | COc1ccc(Cc2nnc(NC(=O)Cc3cccs3)s2)cc1 | 23%
20 | COc1ccccc1NC(=O)C1=C(C)Nc2ncnn2C1c1ccc(C)o1 (stereo not given) | 16%
21 | CCCC(=O)N1c2ccccc2NC2=C(C(=O)CCC2)C1c1ccc(F)cc1 (stereo not given) | 12%
22 | O=C(OCc1ccccc1F)c1ccc2c(c1)OCCO2 | 10%
23 | COc1ccc(OC)c(NC(=O)CC(Cc2ccccc2OC)C(=O)O)c1 (stereo not given) | 15%

Row | SMILES | side scatter shift
24 | CCOC(=O)N1CCC(NC(=O)C(C)n2c3ccccc3c3cnn(C)c(=O)c32)CC1 (stereo not given) | 6%
25 | O=C1Nc2c(Br)cc(Br)cc2C1(O)N1CCOCC1 (stereo not given) | 13%
26 | O=C(COC(=O)C12CC3CC(CC(C3)C1)C2)NCc1ccco1 | 12%
27 | Cn1c2ccccc2c2c(C(=O)N3CCN(c4ccc(F)cc4)CC3)cn(C3CCCC3)c(=O)c21 | 1%
28 | C/C(N)=C(\C#N)C(=O)NCCc1ccccn1 | 16%
29 | O=C(Nn1cnc2ccccc2c1=O)c1ccc(F)cc1Cl | 9%
30 | COc1cc2ccccc2cc1C(=O)Nc1ccc(S(=O)(=O)Nc2cc(C)on2)cc1 | 12%
31 | CCOC(=O)C1C(=O)C=C(c2ccc(OC)cc2)CC1c1ccco1 (stereo not given) | 5%
32 | CCCCOC(=O)NCN1C(=O)C2C3C=CC(C3)C2C1=O (stereo not given) | 11%
33 | CC12CN3CC(C)(CN(C1)C3c1ccc(Cl)cc1Cl)C2=O (stereo not given) | 7%
34 | Cc1ccc(C(c2sc3nc(C)nn3c2O)N2CCN(c3ccccc3)CC2)cc1 (stereo not given) | 10%
35 | CCOC(=O)c1cccc(NC(=O)CCc2c(C)nc3ncnn3c2C)c1 | 4%
36 | Cc1cc(=O)n(C)c(=O)n1CCCNc1ccccc1 | 9%
37 | FC(F)Oc1ccccc1C1CC(c2ccc(Br)s2)Nc2ncnn21 (stereo not given) | 11%
38 | CCOC(=O)C1CCN(C(=O)CSc2cc(=O)n(C)c3ccccc23)CC1 | 8%
39 | Cc1cc(C)nc(SCc2nnc(SCC(=O)Nc3ncc(C)s3)n2Cc2ccco2)n1 | 16%
40 | CCOc1ccc(C(=O)N(Cc2ccc(N(C)C)cc2)C2CCS(=O)(=O)C2)cc1 (stereo not given) | 12%
41 | CCOC(=O)CSc1nnc(CNC(=O)Cc2ccccc2)n1-c1ccccc1OC | 15%
42 | CCOc1c(OC)cc(C2C(C#N)=C(N)Oc3n[nH]c(-c4ccncc4)c32)cc1OC (stereo not given) | 4%
43 | O=c1c(-c2ccccc2)coc2c(CN3CCOCC3)c(O)ccc12 | 9%
44 | CC(C)n1c(NCc2c[nH]c3ccccc23)nc2ccccc21 | 14%
45 | COc1cccc2cc(C(C)N(CCCN3CCOCC3)C(=O)Nc3ccc(Cl)cc3)oc12 (stereo not given) | 6%

Source: PubChem BioAssay AID795 (NMMLSC, 2007)
